Assay outcomes: PubChem, National Center for Advancing Translational Sciences (NCATS)
gsp antagonist: antagonizes gsp, the McCune-Albright syndrome mutation. gsp-mutant cells, cAMP HTRF, 30 min. Potency, µM (top dose mostly 76.9 µM), actives largely listed as inhibitors. 0.4% of 340,000 active; calls by dose curve; cell line not stated here;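 note: intracellular cAMP measured with PDE inhibitor Ro 20-1724 present during compound exposure; nearly all actives have a fitted effect of over 65% in size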
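Cells, 2000/well, grown 16–24 h in DMEM 10% FBS with 0.5 mg/ml G418, then compounds plus […] (300 uM addition stock), 30 min at 37C. cAMP read by HTRF (cAMP-d2 and anti-cAMP antibody-K in lysis buffer) after 30 min RT.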
PTHR1 agonist: PTHR1 (human) receptor agonism. HEK293 GP2 PTHR1 cells, GloSensor cAMP luminescence, 1 h. Potency, µM (highest dose often 115 µM), hits mostly activators. 0.075% of 410,000 active. AID 743266; note: nearly all actives have a fitted effect of over 55% in size
Target sequence (Q03431 whole entry, looked up): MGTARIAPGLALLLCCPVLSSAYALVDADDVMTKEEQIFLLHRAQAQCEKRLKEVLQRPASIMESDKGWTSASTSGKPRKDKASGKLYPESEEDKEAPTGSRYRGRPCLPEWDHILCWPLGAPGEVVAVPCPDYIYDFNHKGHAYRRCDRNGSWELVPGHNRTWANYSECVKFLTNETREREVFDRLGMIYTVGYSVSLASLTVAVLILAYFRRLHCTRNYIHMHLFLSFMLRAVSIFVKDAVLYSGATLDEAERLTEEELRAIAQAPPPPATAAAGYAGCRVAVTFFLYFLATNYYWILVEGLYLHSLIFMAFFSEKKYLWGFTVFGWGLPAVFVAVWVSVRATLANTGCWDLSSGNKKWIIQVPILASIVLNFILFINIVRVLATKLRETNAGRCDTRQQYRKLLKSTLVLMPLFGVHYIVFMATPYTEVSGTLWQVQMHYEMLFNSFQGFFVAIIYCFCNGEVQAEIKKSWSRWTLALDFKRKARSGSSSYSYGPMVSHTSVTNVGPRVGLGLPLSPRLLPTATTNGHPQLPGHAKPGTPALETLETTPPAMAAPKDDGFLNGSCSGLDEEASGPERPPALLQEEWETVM
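HEK-293-derived GP2 cells expressing PTHR1 and a GloSensor cAMP reporter, 3,000/well, plated overnight, given luciferin plus IBMX (each 0.5 mM as added) for 1 h at 37 °C, then compound for 1 h at 37 °C. Luminescence was read after 15 min at room temperature.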
RXFP1 agonist: agonists of human relaxin receptor RXFP1. Q9HBX9. Potency, µM (series often up to 57.5 µM), usual class: activators. HEK293T-RXFP1 cAMP TR-FRET, 30 min; response scale: percent of porcine relaxin response, buffer zero. 0.3% of 370,000 active; note: nearly all actives have a fitted effect of over 60% in size
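HEK293T cells stably expressing RXFP1 were pretreated with the PDE4 inhibitor Ro 20174, exposed to compounds for 30 min at 37C, lysed, and cAMP was read by TR-FRET. Data normalized to buffer (basal) and 29 nM porcine relaxin (100%).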
RXFP1 antag: antagonists of human relaxin receptor RXFP1; Q9HBX9; HEK293-RXFP1, relaxin-stimulated cAMP HTRF, 30 min; stronger effect = lower value; activity change, negative = inhibition, % at 57.5 µM; 0.59% of 350,000 active; AID 1259400;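 active = activity change of -60% or lower, but not beyond a set lower limit; inconclusive = change between -60% and -40%, or beyond the set limit; inactive = change above -40%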
gsp ag: activates gsp, the McCune-Albright syndrome mutation. gsp mutant cells, cAMP HTRF, 30 min. Potency, µM (highest dose often 76.9 µM), hits mostly activators. 0.13% of 340,000 active. AID 624287; active = well fitted activation curve with a large enough effect; inconclusive = small, poorly fitted or top-dose-only effect, or another doubt; inactive = no such curve, though single readings can be large or run the other way; cell line not stated here;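 note: phosphodiesterase inhibitor Ro 20-1724 added with compounds to block cAMP breakdown; nearly all actives have a fitted effect of over 60% in size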
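Cells stably selected in G418 were plated at 2000/well, grown 16-24 hr, then given compounds in DMSO with the PDE inhibitor […] (300 uM solution added) for 30 min at 37C; cAMP was read by HTRF.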
Each line names hits and unclear results; the compound was inactive in the other large screens; ! = not confirmed by another sample. Compounds with a hit are over-represented: about 1% of the library has one in this group of screens. Unless noted, calls come from the whole dose curve; as a rule, active = well fitted curve in the direction sought with a large enough effect; inconclusive = small, poorly fitted or top-dose-only effect, or another doubt; inactive = no such curve, though single readings can be large; an effect the other way counts as inactive or inconclusive.

COc1ccc(NC(=O)c2ccco2)cc1NC(=O)c1cccc(C)c1OC	none (no result: gsp antagonist, gsp ag)
O=C(C=Cc1ccccn1)c1ccccc1O	none (no result: RXFP1 agonist)
O=C(NCCc1ccccc1Cl)c1ccc(Cn2c(=O)c3cccn3c3cccnc32)cc1	RXFP1 agonist 22µM (no result: gsp antagonist, gsp ag)
O=C(Nc1ccc(C(=O)Oc2ccccc2)c(O)c1)c1ccco1	gsp antagonist 35.5µM
COc1ccc(S(=O)(=O)N2CCC(C(=O)NCCC(=O)NCc3ccncc3)CC2)cc1	none
CC(=O)N1CCN(c2ccc(Nc3ncnc4c3oc3ccccc34)cc2)CC1	gsp antagonist 28µM
CC(CCc1ccccc1)NC(=O)c1ccccc1Cl (centres undefined)	RXFP1 antag -74
O=C(C(Cl)Cl)N1CCN(Cc2ccc3c(c2)OCO3)CC1	none
CCOP1(=O)OCC2OC(n3cnc4c(N)ncnc43)C(O)C2O1 (centres undefined)	RXFP1 agonist 10µM
Cc1cccc([C@@H]2[C@@H]3C(=O)N(Cc4ccccc4)C(=O)[C@@H]3[C@]3(C)C(=O)N(c4cccc(F)c4)C(=O)N23)c1	gsp antagonist 28µM (no result: RXFP1 antag, gsp ag)
NS(=O)(=O)c1ccc(CCNC(=O)C2CCC(Cn3c(=S)[nH]c4ccccc4c3=O)CC2)cc1 (centres undefined)	RXFP1 antag -69
Cc1ccc(Cc2cnc(NC(=O)c3ccc4c(c3)CC(c3ccccc3)OC4=O)s2)cc1 (centres undefined)	none (no result: gsp antagonist, gsp ag)
CCCCn1c(SCC(=O)c2ccccc2)nc2sc3c(c2c1=O)CCCC3	none (no result: gsp antagonist, gsp ag)
Cc1cccc(C)c1NC(=O)c1nc(S(=O)(=O)Cc2ccccc2)ncc1Cl	RXFP1 antag -70
CCOc1ccccc1OCC(=O)NNC(=O)Cn1cnc2c1c(=O)n(C)c(=O)n2C	RXFP1 agonist 22µM
Cc1cccc(OCCCn2c(CCNC(=O)C(C)(C)C)nc3ccccc32)c1	none (no result: gsp antagonist, gsp ag)
O=C(NCc1ccc(F)cc1)c1ccc(NC(=O)N2CC3CCCN3c3ccccc32)cc1 (centres undefined)	none (no result: gsp antagonist, gsp ag)
COC(=O)c1c(NS(=O)(=O)c2cccs2)sc2c1CCCC2	gsp antagonist 22µM
CCCN1CCN(CCNC(=O)Nc2ccccc2Cl)CC1	none
CC(C)C(=O)NCCc1nc2ccccc2n1CCCOc1ccc(Cl)cc1	none
CCOc1cc(C#N)c(NC(=O)Cn2nnc(-c3ccc(C)cc3)n2)cc1OCC	none (no result: gsp antagonist, gsp ag)
COc1ccc(Nc2nc3ccc(OC)cc3s2)cc1	none
COc1ccc2c(c1)c(N1CCCC1=O)c(C(=O)Nc1cc(C)c(Cl)cc1OC)n2C	none (no result: gsp antagonist, RXFP1 antag, gsp ag)
O=C(NCC1CN(c2ccc(N3CCOCC3=O)cc2)C(=O)O1)c1ccc(Cl)s1 (centres undefined)	none (no result: gsp antagonist, PTHR1 agonist, RXFP1 agonist, gsp ag)
CCc1ccc(-c2nc(NC(=O)c3ccc(OCC(=O)Nc4ccc(F)cc4)c(OC)c3)sc2C)cc1	RXFP1 agonist 31.6µM, gsp ag inconclusive
O=C(NCCc1ccccc1)c1ccc2c(=O)[nH]c3c(C(=O)NCC4CCCO4)sc(=S)n3c2c1 (centres undefined)	gsp antagonist inconclusive
CC(C)OCCCNC(=O)c1cn(C)c2ccc(S(=O)(=O)N3CCCCCC3)cc2c1=O	none (no result: gsp antagonist, gsp ag)
Cc1cccc(N2CCN(C(=O)C3CCN(c4ncnc5c4nc4n5CCCCC4)CC3)CC2C)c1 (centres undefined)	gsp antagonist 40µM, RXFP1 antag inconclusive
OCc1nc2ccccc2n1Cc1c(F)cccc1Cl	none
CCS(=O)(=O)N1CCc2cc(C(=O)N3CCN(c4ccc(OC)cc4)CC3)ccc21	none (no result: gsp antagonist, RXFP1 antag, gsp ag)
Cc1cc(OCc2ccccc2)ccc1/C(O)=C1/C(=O)C(=O)N(Cc2cccnc2)C1c1ccncc1 (centres undefined)	RXFP1 agonist 25µM
CN(C)CCCNc1ncnc2sc(-c3ccccc3)cc12	none
O=C(c1cccc(Cl)c1)N1c2ncnn2C2(CCCCC2)[C@@H]2CCCC[C@@H]21	RXFP1 antag -61 (no result: gsp antagonist, gsp ag)
COc1ccc(NC(=O)c2ccccc2Oc2ccccc2)c(OC)c1	none
Cc1cc(C(=O)CSc2nc3ccccc3c(=O)[nH]2)c(C)n1CC1CCCO1 (centres undefined)	gsp antagonist 35µM
CC1CCCCN1CCCOC(=O)c1ccc(OC2CCCCC2)cc1 (centres undefined)	none (no result: gsp antagonist, PTHR1 agonist, RXFP1 agonist, gsp ag)
O=C(Nc1ccc(N2CCN(C(=O)c3ccccc3)CC2)cc1)c1cc2ccccc2o1	gsp antagonist 35.5µM
Cc1c(C)c2c(c(C)c1OC(=O)CCC(=O)OCCO)CC[C@](C)(CCC[C@H](C)CCC[C@H](C)CCCC(C)C)O2	none (no result: gsp antagonist, PTHR1 agonist, RXFP1 agonist, gsp ag)
Cc1ccc(N(Cc2cccs2)C(=O)COc2cccc(C)c2)cc1	none (no result: gsp antagonist, RXFP1 antag, gsp ag)
Cn1c(SCC(=O)NCc2ccc3c(c2)OCO3)nnc1-c1cc2ccccc2cc1O	gsp antagonist 40µM, gsp ag inconclusive
Cc1ccc(Cl)cc1N1CCN(C(=O)c2cccn2-c2nnc(N3CCCC3)s2)CC1	RXFP1 antag -83 (no result: gsp antagonist, gsp ag)
COc1ccc(NC(=O)c2cc(-c3ccccc3)nc3c2cnn3C(C)C)cc1	gsp antagonist 28µM
COc1cc(C(=O)Nc2nc(-c3ccc(Cl)cc3)c(C)s2)ccc1OCC(=O)Nc1ccc(F)cc1	RXFP1 agonist 20µM, gsp ag inconclusive
CC(C)Cn1c(N)c(C(=O)COC(=O)/C=C/c2ccccc2)c(=O)n(C)c1=O	gsp antagonist 35µM
CCCCNC(=O)c1sc(=S)n2c1[nH]c(=O)c1ccccc12	gsp antagonist 25µM
Cc1ccc(Nc2nc(Cl)nc(NC(C)(C)C)n2)cc1	RXFP1 antag -71
COc1ccc2cc(/C=C3\SC(=S)NC3=O)c(N3CCOCC3)nc2c1	gsp antagonist 35.5µM
O=C(CN1CCCc2ccccc21)N/N=C/c1c(O)ccc2ccccc12	gsp antagonist inconclusive, RXFP1 antag -61
COc1cc(NC(=O)Cn2c(=O)n(Cc3ccccc3Cl)c(=O)c3cc(OC)c(OC)cc32)cc(OC)c1	RXFP1 agonist 25µM (no result: gsp antagonist, RXFP1 antag, gsp ag)
COc1ccc(NC(=O)/C(C#N)=C\c2ccc(-c3cc(C(=O)O)ccc3C)o2)cc1	gsp antagonist 45µM
Nc1ccc2c(c1)CN1C(=O)c3ccccc3C1=N2	none (no result: gsp antagonist, PTHR1 agonist, RXFP1 agonist, gsp ag)
CCc1cc(C(=O)Nc2c(C)nn(Cc3ccc(C)cc3)c2C)no1	none (no result: gsp antagonist, gsp ag)
COC(=O)C1=C(C)N(Cc2ccccc2)C(=S)N[C@H]1CCc1ccccc1	none (no result: gsp antagonist, PTHR1 agonist, RXFP1 antag, gsp ag)
O=C1C(=Cc2cccn2-c2ccccc2)C(=O)c2ccccc21	none
CC1=C(C(=O)OC(C)C)C(c2cccc([N+](=O)[O-])c2)C(C(=O)OC2CN(C(c3ccccc3)c3ccccc3)C2)=C(N)N1 (centres undefined)	none (no result: gsp antagonist, PTHR1 agonist, RXFP1 agonist, gsp ag)
CC(C(=O)N1CCN(Cc2ccc3c(c2)OCO3)CC1)c1ccc([N+](=O)[O-])cc1 (centres undefined)	gsp antagonist 11.2µM
COc1cc2c(cc1NC(=O)C(C)Sc1ccc(NC(C)=O)cc1)oc1ccccc12 (centres undefined)	gsp antagonist 20µM, gsp ag inconclusive
